Shiga inhibitor – A qHTS for Small Molecule Inhibitors of Shiga Toxin | inhibition, % at 38.7 µM | AID 2315, 2010 | 290,000 tested, 9.2% active | Vero cells, Shiga toxin protein synthesis inhibition reporter; in the data active = inhibition mostly above about 28%, no sharp cut-off; inactive = mostly below about 43%; also: 0% is about no effect
Pf growth 96h – Primary qHTS for delayed death inhibitors of the malarial parasite plastid, 96 hour incubation | P. falciparum luciferase reporter growth, 96 h | Potency, µM (series often up to 28.7 µM), without a hit: top-dose activity change, negative = inhibition, usual class: inhibitors | 320,000 tested, 6.9% active | AID 504834, 2011; also: potency is read from the fitted curve at half-maximal effect; % is scaled to controls: 0 for no effect and ±100 for the full control effect
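Readout is luminescence from an integrated firefly luciferase in P. falciparum. Red cells, 2% hematocrit and 0.05% parasitemia final, were cultured with compound through two parasite generations (96 hours) at 37 C, 5% CO2.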
NS1 function inh – qHTS Assay for Inhibitors of Influenza NS1 Protein Function | Potency, µM (titrated, usually from 46.1 µM), for inactives: at the highest dose activity, positive = more growth | AID 2326, 2010 | 270,000 tested, 0.4% active; calls by dose curve; also: potency is read from the fitted curve at half-maximal effect; actives are rising curves; nearly all actives have a fitted effect of over 50% in size
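A cell-based growth assay was used: compounds that relieve NS1-induced slow growth of budding yeast raise OD600. Assay medium was yeast nitrogen base with ammonium sulphate and -URA supplement, pH 6.0, with 2% galactose.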
Sm TGR block – qHTS Assay for the Inhibitors of Schistosoma Mansoni Peroxiredoxins. purified TGR, DTNB reduction, TNB absorbance 405 nm. Potency, µM (highest dose often 114 µM), for the others: at the top dose activity change, negative = inhibition, actives largely listed as inhibitors. 360,000 tested, 3% active; also: potency is read from the fitted curve at half-maximal effect; % is scaled to controls: 0 for no effect and ±100 for the full control effect; nearly all actives have a fitted effect of over 60% in size
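TGR 20 nM + NADPH 100 uM (dispensed conc.), cpd preinc 15 min RT; start with NADPH (500 uM addition) then DTNB (15 mM addition). Kinetic TNB absorbance, 405 nm filter. Four-parameter Hill fit across titration.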
CHX counter – Cycloheximide Counterscreen for Small Molecule Inhibitors of Shiga Toxin; cell reporter, cycloheximide protein synthesis inhibition counterscreen; max response, %; 300,000 tested, 12% active; AID 2314, 2010; in the data active = max response mostly above about 13%, no sharp cut-off; inactive = mostly below about 14%; also: read at 38.3 µM for the half of the compounds with a filed dose; 0% is about no effect
Pf growth 48h – Primary qHTS for delayed death inhibitors of the malarial parasite plastid, 48 hour incubation. P. falciparum luciferase growth in erythrocytes, 48 h. Potency, µM (highest dose often 28.7 µM), without a hit: top-dose activity change, negative = inhibition, usual class: inhibitors. 310,000 tested, 5.9% active. AID 504832, 2011; also: potency is read from the fitted curve at half-maximal effect; % is scaled to controls: 0 for no effect and ±100 for the full control effect
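First compound was added to culture medium, then infected red cells at 0.1% parasitemia and 2% hematocrit (final). After incubation at 37 C under 5% CO2, luciferase detection reagent was dispensed and light output recorded.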
The depositor's hits bear a star; i = inactive; ? = inconclusive; . = not tested or not shown; + = active, no number. A selection: hits, their analogues and other compounds. The true share with any hit is near 21%. Unless noted, calls follow the shape of the dose curve; as a rule, active = well fitted curve in the direction sought with a large enough effect; inconclusive = small, poorly fitted or top-dose-only effect, or another doubt; inactive = no such curve, though single readings can be large; an effect the other way counts as inactive or inconclusive.

SMILES | Shiga inhibitor | Pf growth 96h | NS1 function inh | Sm TGR block | CHX counter | Pf growth 48h
CC(NC(=O)c1cc([N+](=O)[O-])cc([N+](=O)[O-])c1)c1ccc(-n2ccnc2)cc1 (stereo unspecified) | -10 | 0.93µM* | ? | -24% | -1 | 1.5µM*
Cn1nnnc1NC(=O)c1ccccc1Cl | -16 | 53% | 14% | -1% | -2 | 2%
COc1cc2c(cc1C1C(C#N)=C(N)OC3=C1C(=O)CC(C)(C)C3)OCO2 (stereo unspecified) | . | 6% | 5% | 89µM* | 1 | ?
CCOc1ccc(NC(=O)NC2CCCCCCC2)cc1 | 91* | ? | 1% | -7% | 51* | 80%
N#Cc1c(/N=C/c2ccco2)sc2c1CCCCC2 | 125 | 27% | -43% | -20% | 35* | 52%
CCCCSc1nc(C)c(C(C)=O)cc1C#N | 79* | 10% | -206% | 0% | 32* | 20%
COc1ccc(NC(=O)Cn2cc(S(=O)(=O)N3CCN(c4ccccc4F)CC3)c3ccccc3c2=O)cc1Cl | 19 | . | . | 5% | 17 | .
Nc1nc2n(n1)C(c1ccccc1Cl)CC(c1ccc(F)cc1)N2 (stereo unspecified) | -6 | 1.7µM* | 11% | -21% | -3 | .
O=C(CN1C(=O)CCC1=O)Nc1ccc(Cc2ccc(NC(=O)CN3C(=O)CCC3=O)cc2)cc1 | 4 | 47% | . | 0% | 9 | 59%
O=C(NC(N1CCOCC1)C(Cl)(Cl)Cl)c1ccc(F)cc1 (stereo unspecified) | -18 | 9% | 7% | . | -1 | -4%
CCC(=O)N1CCN(c2ccc(NC(=O)c3cc4ccccc4o3)cc2)CC1 | 42 | 51% | 5% | -7% | 16* | ?
C=CCNC(=O)C(=O)NCCOc1ccccc1Cl | 17 | ? | -12% | -10% | -1 | 11%
Cc1ccc(Cn2nnc3c(=O)[nH]c(C4CCN(S(=O)(=O)c5ccc(S(=O)(=O)NC6CC6)cc5)CC4)nc32)cc1 | -7 | 1.5µM* | ? | 6% | -6 | ?
Cc1ccc(NC(=S)NN2CCOCC2)c(C)c1 | -28 | 15µM* | 1% | -10% | -2 | 19%
O=C(NCCc1ccc(C(F)(F)F)cc1)C1CCC(=O)N(CCCN2CCCC2=O)C1 (stereo unspecified) | 18 | 15µM* | -20% | 41% | 12* | 0%
CCOC(=O)C1CCN(CCC(=O)Nc2ccc(OC)cc2)CC1 | . | . | . | -2% | . | .
NC(=O)C1CCN(c2nc(-c3cccc4ccccc34)cs2)CC1 | . | -5% | . | . | . | ?
Cc1cccc(N(CC(=O)NC2CCCCC2)C(=O)CCC(=O)Nc2ccccn2)c1 | 12 | ? | 0% | 6% | 6 | -3%
CN(CCO)c1c2c(nc3cc(-c4cccc(F)c4)nn13)CCCC2 | 46 | ? | -2% | 1% | 42* | 81%
Cc1ccc(CCC(=O)Nc2ccc(Cl)cc2)o1 | . | ? | -34% | -26% | 18* | 24%
CC(Sc1n[nH]c(N)n1)C(=O)Nc1cccc2ccccc12 (stereo unspecified) | . | ? | . | -12% | . | ?
CN(C)/C=N/c1sc2c(c1C#N)CCCC2 | 116* | 33% | -2% | -33% | 35* | 0%
O=C(CCCCl)NC1=NN(c2ccccc2)C(=O)C1 | 16 | 26% | 15% | 5% | 6 | 8%
O=C(COC(=O)c1c(Cl)ccc(Cl)c1Cl)NC1CCS(=O)(=O)C1 (stereo unspecified) | -2 | 16% | . | -17% | -1 | -11%
Cn1nnnc1Sc1ncnc2scc(-c3ccc(F)cc3)c12 | 19 | ? | -17% | 3% | -6 | 0%
SMILES | Shiga inhibitor | Pf growth 96h | NS1 function inh | Sm TGR block | CHX counter | Pf growth 48h
COc1ccc(CC(=O)Nc2c(C(=O)N3CCN(c4ccccc4)CC3)oc3ccccc23)cc1OC | -4 | 35% | -2% | -1% | -3 | ?
COc1ccc(-c2nc(Cn3c(SCc4ccccc4F)nc4ccncc43)c(C)o2)cc1OC | . | . | . | -1% | . | .
CC(=O)Nc1cc2ccccc2oc1=O | 22 | 235% | . | 9% | 13 | 10%
COc1cccc(CNc2ccc(C)c(Cl)c2)c1 | 64* | ? | -7% | -1% | 39* | 8%
Cc1ccc(OCCNC(=O)c2ccccc2O)cc1 | 33 | ? | -68% | -1% | 12* | ?
COc1ccc(NC(=O)CCNS(=O)(=O)c2cc(Br)ccc2Br)cc1S(N)(=O)=O | -5 | -4% | 16% | -20% | 12 | 1%
CCOc1ccccc1N(CC(=O)N(C)Cc1ccccc1)S(=O)(=O)c1ccccc1 | 58* | 7% | 0% | -17% | 26 | ?
O=S(=O)(c1ccc(F)c(F)c1)N1CCC2(CC1)OCCO2 | -4 | 71% | 6% | 2% | 1 | 52%
O=C(OC1CCCCC1)c1ccc(NC(=O)C2CCCCC2)cc1 | 13 | 12µM* | -7% | 9% | 10 | .
O=C(NN1CCOCC1)c1cc(-c2cccc(Cl)c2)nc2ccccc12 | -21 | 25% | -10% | 12% | -1 | 1%
COc1cccc(-c2nnc(SCC(=O)Nc3cc(C)on3)o2)c1 | 54 | . | -4% | -31% | 25* | 0%
COc1ccc(/C=N/NC(=S)SC)cc1OC | 22 | ? | . | 9% | 18* | -29%
O=C(NN=C1CCCC1)c1n[nH]c2c1CCC2 | 27 | ? | -1% | 0% | 24* | 0%
COc1cc(-c2nc(-c3cccnc3)no2)cc(OC)c1OC | -3 | -17% | 5% | -4% | 8 | 18%
Cc1ccccc1OCC(=O)Nc1ccccc1C(=O)NC1CC1 | . | ? | . | -1% | . | -13%
CCOC(=O)c1sc(NC(=O)Cc2ccc(F)cc2)nc1C | 46 | ? | . | 8% | 29* | -20%
CC(C)CCn1nnc2sc(-c3ccccc3)cc2c1=O | . | . | . | -2% | . | .
O=C(NC1CCCCC1)C(c1ccc(O)c(O)c1)N(C(=O)Cn1nnc2ccccc21)c1cccc(O)c1 (stereo unspecified) | -14 | 1% | 9% | -4% | -1 | -19%
